# Screening data (PubChem BioAssay)
# ELG1 genotox – induces genotoxicity in HEK293T cells with luciferase-tagged ELG1. HEK293T ELG1-luciferase reporter, luminescence, 16 h. Potency, µM (doses to about 46 µM), hits mostly activators. AID 504466. 1.3% of 330,000 active; note: nearly all actives have a fitted effect of over 60% in size
#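 Reporter readout depends on ELG1 protein level, which increases with genetic stress. After 16 hr compound exposure at 37 °C, luciferase activity was quantified using ONE-Glo.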
# Rab9 prom act – activators of Rab9 promoter | Huh7 Rab9 promoter-luciferase reporter, luminescence, 24 h | Potency, µM (top dose mostly 9.22 µM), most hits filed as activators | 2.8% of 320,000 active; note: nearly all actives have a fitted effect of over 60% in size
#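 Luciferase signal after 10 min detection reagent at ambient indicates Rab9 promoter upregulation; stably transfected Huh7 cells were treated 24 h with compound in DMSO at 37 °C, 5% CO2.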
# NPC1 prom act – NPC1 promoter activation. AID 485313. 2.4% of 320,000 active. Potency, µM (titrated, usually from 9.22 µM), actives largely listed as activators. Huh7 NPC1 promoter luciferase reporter, 24 h; note: nearly all actives have a fitted effect of over 60% in size
#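 Cells: Huh7 expressing luciferase under the NPC1 promoter, 1500/well. Seeded 2 h, compound added, incubated 24 h at 37 °C. Luciferase reagent, 10 min ambient, then luminescence.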
# SMN2 splice up – increases expression of the SMN2 splice variant; HEK293 SMN2-luciferase splicing reporter, luminescence, 30-36 h; 2.8% of 210,000 active; Potency, µM (top dose mostly 46.1 µM), actives largely listed as activators; note: nearly all actives have a fitted effect of over 55% in size
#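 qHTS luciferase splicing reporter: luminescence rises when SMN2 exon 7 is included in transfected HEK293 cells. Compound exposure lasted 30-36 h at 37C, with 4.5 mM final sodium butyrate as control, followed by a ONE-Glo read.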
# FLuc modulator – firefly luciferase modulation, counter-screen for miR-21 project. Potency, µM (series often up to 57.5 µM), usual class: inhibitors. P08659. purified FLuc, Km substrates, luminescence inhibition. 6.9% of 360,000 active; note: nearly all actives have a fitted effect of over 55% in size
# Target sequence (P08659 whole entry, looked up): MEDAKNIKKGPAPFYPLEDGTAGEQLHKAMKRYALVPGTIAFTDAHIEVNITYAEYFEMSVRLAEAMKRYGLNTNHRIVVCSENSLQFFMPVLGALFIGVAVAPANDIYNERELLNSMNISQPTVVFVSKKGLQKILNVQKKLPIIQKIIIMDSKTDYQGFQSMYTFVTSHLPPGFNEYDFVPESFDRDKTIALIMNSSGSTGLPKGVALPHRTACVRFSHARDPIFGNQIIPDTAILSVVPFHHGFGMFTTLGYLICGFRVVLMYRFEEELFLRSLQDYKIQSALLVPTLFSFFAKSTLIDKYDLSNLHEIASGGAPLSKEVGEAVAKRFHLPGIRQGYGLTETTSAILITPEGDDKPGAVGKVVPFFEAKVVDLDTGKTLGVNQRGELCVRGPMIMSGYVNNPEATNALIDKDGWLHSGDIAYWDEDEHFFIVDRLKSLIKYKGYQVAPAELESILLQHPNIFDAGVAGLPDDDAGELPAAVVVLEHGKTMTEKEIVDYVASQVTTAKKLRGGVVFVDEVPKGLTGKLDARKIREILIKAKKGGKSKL
#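 Purified P. pyralis luciferase (10nM final) with 10uM D-luciferin and 10uM ATP (Km levels) in 50mM Tris acetate pH 7.5, 10mM Mg acetate, 0.01% Tween-20, 0.05% BSA; qHTS 6-point titration, ~60 µM downward; luminescence read.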
# A number is an active result; . = inactive; ? = inconclusive; / = no result shown; [ ] = dose if it differs, or a comment. Most compounds without a hit are left out; they make up all but 7.4% or so of the library. Calls come from the whole dose curve; as a rule, active = well fitted curve in the direction sought with a large enough effect; inconclusive = small, poorly fitted or top-dose-only effect, or another doubt; inactive = no such curve, though single readings can be large; an effect the other way counts as inactive or inconclusive.
SMILES,ELG1 genotox,Rab9 prom act,NPC1 prom act,SMN2 splice up,FLuc modulator
N#C/C(=C\c1ccc(OCCN2CCOCC2)cc1)C(=O)Nc1ccccc1,.,.,.,/,.
COc1cc(NC(=O)c2nn(-c3ccc(F)cc3)c(=O)n(C)c2=O)cc(OC)c1OC,/,/,/,/,.
COc1ccc(/C=N/NC(=O)c2ccc(COc3cccc4cccnc34)cc2)cc1O,.,.,.,/,13.5µM
NC(=S)N/N=C/c1ccccc1,.,.,.,.,.
O=c1c2ccccc2oc2ccc(Oc3ccccc3)cc12,?,1.8µM,2.8µM,/,4.3µM
O=[N+]([O-])c1ccc2c(c1)nc1n2CCCCC1,.,.,.,.,.
CSc1cccc(NC(=O)Cn2c(=O)n(Cc3ccccc3)c(=O)c3sc4ccccc4c32)c1,/,/,/,.,.
NC(N)=N/N=C(/c1ccccc1)c1ccc(O)cc1O,/,/,/,.[9.22 µM],/
CCOc1ccc(NC(=O)N(Cc2c[nH]c3ccccc23)C2CCCCCC2)cc1,/,/,/,.,.
O=C(Nc1ccccc1)c1ccc2c(c1)OCCO2,?,1.58µM,0.708µM,17.8µM,4.26µM
CCOc1ccc(-n2nc3cc(C)c(N)cc3n2)cc1,?,0.447µM,0.447µM,/,0.338µM
N/N=C1/CC(=O)NC(=O)N1,/,/,/,.[9.22 µM],/
Fc1ccc(-c2nnn(Cc3nc4ccccc4s3)n2)cc1,?,.,.,.,?
O=C(Cc1ccc(F)cc1)NCCc1csc2nc(-c3ccccc3F)nn12,/,/,/,/,.
COc1ccc(-c2ccc(SC)nn2)cc1,.,0.1µM,0.5µM,1.8µM,1.5µM
COc1ccc(-n2nnnc2C2CCN(S(=O)(=O)c3cccc(Cl)c3C)CC2)cc1,/,/,/,.,.
CSc1cccc2sc(NC(=O)C3=COCCO3)nc12,.,.,.,/,.
COc1cccc(NC(=O)COc2ccccc2)c1,?,.,?,/,?
COc1cccc(Nc2nnc(SCn3nnc4ccccc4c3=O)s2)c1,.,.,.,.,.
CCN(CC(=O)NCc1ccc(F)cc1)C(=O)c1ccc(COc2ccccc2)cc1,.,?,?,/,16.9µM
Cc1ccc2nc(-c3ccc(NC(=O)COC(=O)c4ccc(Br)o4)cc3)sc2c1,1.2µM,0.4µM,0.79µM,0.5µM,3.4µM
O=C1OC(Nc2nc3ccccc3s2)c2ccccc21 (stereo not drawn),.,.,.,.,11µM
c1cn2cc(-c3ccc4c(c3)OCO4)nc2s1,?,0.631µM,0.447µM,12.6µM,1.9µM
CCC(=O)Nc1ccc(NC(=O)c2cccc3c(Br)cccc23)cc1,.,.,.,/,.
C=CCn1c(O)c(N=NC(=O)c2ccc3c(c2)OCO3)c2ccccc21,.,?,?,.,3µM
SMILES,ELG1 genotox,Rab9 prom act,NPC1 prom act,SMN2 splice up,FLuc modulator
Cc1ccnc(NC(=O)c2cccc(S(=O)(=O)N3CCOCC3)c2)c1,?,.,.,/,17µM
O=C(COC(=O)COc1ccccc1Cc1ccccc1)Nc1cccnc1Cl,.,.,.,5.6µM,.
O=c1cc(-c2ccccc2)[nH]c2nc3ccccc3n12,2.31µM,2µM,3.55µM,3.98µM,0.953µM
O=C(c1cc2c(ccc3ccccc32)o1)N1CCN(c2ncc(C(F)(F)F)cc2Cl)CC1,.,.,.,.,.
O=C(CSc1nc(-c2ccccc2)[nH]c1-c1ccccc1)Nc1ccc2c(c1)OCCO2,/,/,/,.,9.5µM
CC1(C)OC2CC3C4CC(F)C5=CC(=O)C=C[C@@]5(C)[C@@]4(F)C(O)C[C@@]3(C)[C@]2(C(=O)CO)O1 (stereo partly drawn),/,/,/,.,/
COc1cccc(/C=C2\SC(=S)N(CCCC(=O)N3CCCC3)C2=O)c1,.,.,.,/,17µM
CCOc1ccc(OCC)c(Nc2nc3ccc(Cl)cc3n3cnnc23)c1,/,/,/,.,.
N#CC(Cc1ccc(OC(F)F)cc1)c1nc2ccccc2[nH]1 (stereo not drawn),?,?,?,?,8.5µM
CCOc1cc2sc(N3CCC(C(=O)Nc4ccc(C)cc4)CC3)nc2cc1Br,/,/,/,16µM,.
CC(C)[C@@H](CC(=O)N[C@@H]1CCCC[C@H]1C(=O)N[C@H](CC(=O)N[C@@H](CCC(=O)O)CC(=O)O)Cc1ccccc1)NC(=O)C[C@H](Cc1ccccc1)NC(=O)[C@@H]1CNCC[C@H]1N,/,/,/,.,/
Cc1nc2ccc(NC(=O)c3cnc(Cl)c(Cl)c3)cc2s1,.,.,.,/,?
O=C(CN1C(=O)c2ccccc2C1=O)NCc1ccccn1,.,.,.,.,.
O=C(COC(=O)c1cc2ccccc2cc1O)c1ccccc1,?,.,.,/,26.9µM
CSc1ccc(CCNC(=O)c2cnc3c(C)cccn3c2=O)cc1,/,/,/,/,.
O=C(c1ccc(Br)o1)N1CCCc2ccccc21,.,.,.,.,.
COc1ccc(/C=C2\SC(=S)N(CCC(=O)Nc3ccc(C(=O)O)cc3)C2=O)cc1,?,.,.,/,3µM
O=C(Nc1ccccc1Cl)c1ccccc1Cl,.,.,.,.,.
COc1ccc(C(=O)NC2=NCCS2)cc1,?,2.82µM,2.24µM,/,19µM
Cc1c(C(=O)NCc2ccccn2)oc2ccccc12,14.6µM,?,?,?,?
Cc1ccc(Nc2nc(N)nc(CSc3ncccn3)n2)cc1,?,2µM,2.2µM,13µM,12µM
Cc1cc(C)cc(OCC(=O)Nc2nc3c(s2)CC(C(C)(C)C)CC3)c1 (stereo not drawn),/,/,/,/,12µM
Cc1ccc(C)n1-c1nnc(N2CCC(C(=O)Nc3ccccc3Br)CC2)s1,/,/,/,.,.
Nn1c(SCc2c(F)cccc2F)nnc1-c1ccccn1,16µM,3.2µM,2µM,/,13µM
Cc1cccc(NC(=S)NNC(=O)c2ccccc2OC(F)F)c1,.,.,.,?,.
SMILES,ELG1 genotox,Rab9 prom act,NPC1 prom act,SMN2 splice up,FLuc modulator
COc1ccc2c(c1)O[C@H](c1ccc3c(c1)OCO3)[C@@H](O)C2=O,.,.,.,13µM,?
Cc1ccc(NC(=O)CN2C(=O)S/C(=C/c3ccc(-c4cc(C(=O)O)ccc4C)o3)C2=O)cc1C,.,.,.,.,?
O=C(O)c1cccc(N/N=C/c2cccnc2)c1,.,0.32µM,?,8.9µM,2.4µM
Cc1ccc(CNC(=O)c2cccc(Nc3nc4ccccc4n4nnnc34)c2)cc1,/,/,/,.,.
CCNC(=O)C1CCN(S(=O)(=O)c2ccc3c(c2)CCCN3C(C)=O)CC1,/,/,/,/,.
O=C(Nc1nc2ccc(Cl)cc2s1)C1CCCO1 (stereo not drawn),4.6µM,3.5µM,1µM,22µM,6.7µM
CCCCNC(=O)C(CC)Sc1nc2ccccc2c(=O)n1CCc1ccc(OC)c(OC)c1 (stereo not drawn),/,/,/,/,.
CCOC(=O)c1cccc(-c2c(-c3ccccc3)ncc3cc(OC)c(OC)cc23)c1,.,.,?,/,?
